The whole screen tested about 300,000 compounds, of which about 37,000 (12%) were called active. Many of the other results were omitted from the sample, so actives are more common in it than they were. Unmarked numbers belong to inactive results. Rule as the data show it: active = max response mostly above about 13% (no sharp cut-off); inactive = mostly below about 14%.
Assay: Cycloheximide Counterscreen for Small Molecule Inhibitors of Shiga Toxin; also: read at 38.3 µM for the half of the compounds with a filed dose; 0% is about no effect
Conditions: cell reporter, cycloheximide protein synthesis inhibition counterscreen; active compounds read high
With `C[C@@H]1C(c2ccc(F)cc2)=NN(c2ccc(Br)cc2)[C@H]1C(=O)N1CCOC1=O` the max response was -1.82%. In the case of `O=C(Nc1ccc(Oc2ccccc2)cc1)c1ccco1`, the max response is reported as 37.5% (active). For `COc1cccc(OCCCN2CCCCCC2)c1`, the max response was 10.5%. In the case of `FC(F)(F)c1ccnc(Oc2ccc(C3=NCCS3)cc2)c1`, the max response is reported as 42.3% (active). `Cc1occc1C(=O)Nc1cccc(Cn2cccn2)c1` gave a max response of 10.7%. `Cc1ccc(/C=C(\C#N)C(=O)Nc2cccc3ncccc23)o1` gave a max response of -2.46%. In the case of `O=C(Nc1ccc2c(c1)OCCO2)c1cnccn1`, the max response is reported as 33%. `COc1ccc(C(=O)NC(=S)Nc2ccccc2N2CCN(S(C)(=O)=O)CC2)cc1OC` showed a max response of -0.375%. With `CCCOc1ccc(N/C=C/C(=O)C(C)(C)C)cc1` the max response was 33% (active). For `CCN(CC)S(=O)(=O)c1cccc(C(=O)Nc2ccccc2)c1`, the max response was 17.1% (active). For `O=c1c(Cl)c(NCc2ccc(F)cc2Cl)cnn1C12CC3CC(CC(C3)C1)C2`, the max response was -2.73%. `Cc1ccc(NS(=O)(=O)c2cn(C)c(=O)n(C)c2=O)c(C)c1` showed a max response of -0.304%. With `Cc1nn(-c2ccccc2)c(C)c1NC(=O)CCl` the max response was 17.3%. `O=C(CN1CCN(S(=O)(=O)c2ccc(Br)cc2)CC1)Nc1ccccc1C(=O)c1ccccc1` showed a max response of -0.92%. With `CCOc1ccc(NC(=O)CC2NCCNC2=O)cc1` (configuration not stated) the max response was 0.991%. For `COc1cccc(C(=O)Nc2nc3ccc(S(C)(=O)=O)cc3s2)c1`, the max response was 33.2% (active). With `COc1ccc(O)c(C(=O)c2cnc3onc(C(C)C)c3c2)c1` the max response was 26.6% (active). For `Cc1ccc(-c2noc(CSc3nnc(-c4ccncc4)n3-c3ccc(F)cc3)n2)cc1`, the max response was 0.685%. In the case of `Cc1ccc(NC(=S)NC(NC(=O)Cc2cccc3ccccc23)C(Cl)(Cl)Cl)cc1` (configuration not stated), the max response is reported as -3%. For `Cc1cccc(NC(=O)CSc2nnc(-c3ccco3)o2)c1`, the max response was 5.5%. In the case of `CC(C)(C)c1ccc(Oc2ccc(N)cc2)cc1`, the max response is reported as -11.7%. For `N#CCSc1nc(-c2ccccc2)nc2ccc(F)cc12`, the max response was -2.28%. Work on `CCn1cc(/C=C(\NC(=O)c2ccc(C)cc2)C(=O)NCCN2CCOCC2)c2ccccc21` yielded a max response of -1.13%. With `Cc1cccc(NC(=S)N2CCC(c3nc4ccccc4s3)CC2)c1` the max response was -8.19%. Compound `CCc1c(C)nc2cc(C)[nH]n2c1=O` has a max response of -1.78%. Compound `C/C(=N\Nc1ccc(S(N)(=O)=O)cc1[N+](=O)[O-])c1cccs1` has a max response of -5.09%. For `COc1cc(OC)cc(C(=O)Nc2ccc(-c3nc4ccccc4o3)c(O)c2)c1`, the max response was 24.8% (active). Compound `CCC(C(=O)NCc1cccnc1)n1nc(C)c2sc3ccccc3c2c1=O` (configuration not stated) has a max response of -10.2%. In the case of `CCN1CCN(C(=O)CSc2ccc(C)cc2)CC1`, the max response is reported as 15.7% (active). For `Cc1ccc(SCCC(=O)NCc2ccccn2)cc1`, the max response was -2.86%. Work on `O=C(CCCN1C(=O)/C(=C/c2cccs2)SC1=S)Nc1ccc(O)cc1` yielded a max response of 8.82%. For `N#C/C(=C1/CCCN1)c1ccccn1`, the max response was -2.58%. In the case of `CCOC(=O)C1=C(c2ccc(OC)cc2)C(=O)c2ccccc2C1=O`, the max response is reported as 1.07%. For `Cc1ccc(N(Cc2cc(=O)[nH]c3ccccc23)C(=O)CCl)cc1`, the max response was -3.54%. Work on `O=C(COc1ccc(Cl)cc1)NCCSc1ccccc1` yielded a max response of -2.45%. For `CCOC(=O)N1CCN(Cc2nc3cc(NC(C)=O)ccc3n2C)CC1`, the max response was -2.56%. For `CCOc1nc(-c2ccc(OC)cc2)ccc1-c1noc(-c2cc(OC)c(OC)c(OC)c2)n1`, the max response was 8.08%. Work on `O=C(c1ccc(Cl)cc1)n1cnc2ccccc21` yielded a max response of -2.21%. With `CCOc1cccc2c1OC1(CCCCC1)N1N=C(c3cccnc3)CC21` (configuration not stated) the max response was 40.7% (active). For `Cc1cc(NC(=O)Nc2ccccc2[N+](=O)[O-])no1`, the max response was 16.1% (active). In the case of `CCCN1C2CCCC1CC(NC(=O)c1cccc(OC)c1)C2` (configuration not stated), the max response is reported as 0.249%. In the case of `Brc1ccc2ncnc(NCc3cccnc3)c2c1`, the max response is reported as 8.06%. In the case of `CN1C(CC(=O)Nc2ccc(Br)cc2)c2ccccc2CC1(C)C` (configuration not stated), the max response is reported as 7.55%. Compound `COc1ccc2cc1Oc1ccc(cc1)C[C@H]1c3cc(c(OC)cc3CCN1C)Oc1c(O)c(OC)cc3c1[C@H](C2)N(C)CC3` has a max response of -1.4%. `CCc1ccc(N2CC(O)=C(c3nc4ccccc4c(=O)[nH]3)C2=N)cc1` showed a max response of 4.62%. `O=c1ccc2cc(S(=O)(=O)NCCCc3ccccc3)ccc2[nH]1` showed a max response of 0.781%. In the case of `CS(=O)(=O)n1nc(-c2ccccc2)nc1NCc1ccco1`, the max response is reported as 13.9%. `OC(CNCc1ccc(Cl)c(Cl)c1)c1ccccc1` (configuration not stated) showed a max response of 9.74%. With `O=C(OCCN1C(=O)c2ccccc2C1=O)Oc1ccccc1` the max response was -5.45%. Work on `CC1CN(C(=S)Nc2ccc(S(N)(=O)=O)cc2)CC(C)O1` (configuration not stated) yielded a max response of -1.03%. For `C/C=N/NC(=O)CCCC(=O)N/N=C/C`, the max response was -6.46%. With `CCC(=O)/C(=C(/O)c1ccccc1)c1nc2ccccc2[nH]1` the max response was 31% (active). For `CCCOc1ccc(C(=O)C(CCC(CNCC)C(=O)c2ccc(OCCC)cc2)CNCC)cc1` (configuration not stated), the max response was -10%. For `COc1ccc(Nc2ncnc3sc(C)cc23)cc1`, the max response was 41% (active). In the case of `N/C(=N\OC(=O)c1ccc([N+](=O)[O-])cc1)c1ccccn1`, the max response is reported as 42.7% (active). Work on `COc1nc(NC2CCCCC2)nc(N2CCCCCC2)n1` yielded a max response of 8.36%. Compound `O=C(c1ccc(Cn2cc([N+](=O)[O-])cn2)o1)N1CCCC1` has a max response of -2.92%. With `Cc1nnc(NC(=O)Nc2ccc(Cl)c(Cl)c2)s1` the max response was -2.3%. For `CSc1nc(O)c(Cc2ccccc2)c(=O)[nH]1`, the max response was -3.85%. For `Cc1cccc(NC(=O)C2CCN(S(=O)(=O)c3cccc4cccnc34)CC2)c1`, the max response was -2.32%. Work on `CN(C)C(=O)Cn1c(=O)n(S(=O)(=O)c2ccccc2)c2ccccc21` yielded a max response of -2.7%. Compound `NS(=O)(=O)c1ccc(NC(=S)Nc2ccc(Br)c(Cl)c2)cc1` has a max response of -1.56%.

— PubChem BioAssay AID2314 (National Center for Advancing Translational Sciences (NCATS), 2010)
